This is a sample that favours compounds with a hit; in the whole collection about 11% have one here.
ALDH1A1 block – ALDH1A1 (human) enzyme inhibition; Purified ALDH1A1, NADH fluorescence, propionaldehyde substrate; Potency, µM (highest dose often 75.3 µM), for inactives: at the top dose activity, negative = inhibition, hits mostly inhibitors; 7.3% of 220,000 active; AID 1030;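 further: potency means the concentration at half of the fitted maximal effect; plate controls were no enzyme wells and a reference inhibitor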
PNC assembly inh – perinucleolar compartment assembly inhibition. activity change (PNC), negative = inhibition, % at 10 µM. 3.1% of 140,000 active. PC3M PTB-GFP, PNC prevalence imaging, 16 h; stronger effect = lower value;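 active means readout at or below -70, meaning at least 70% loss of cells showing the perinucleolar compartment, a nuclear body marking cancer cells; inconclusive means readout between -30 and a set limit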;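 further: plate controls were DMSO wells for no effect and camptothecin positive control wells for full effect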
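Compounds are pinned in duplicate onto adhered PC3M cells stably expressing GFP-tagged PTB and incubated 16 h at 37 C. Cells are then fixed, nuclei stained with Hoechst, and PNC-positive cells counted.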
HPGD inh – HPGD (human) dehydrogenase inhibition. P15428. purified HPGD, NADH fluorescence kinetic, PGE2 substrate. Potency, µM, inactives show at the top dose activity change, negative = inhibition, usual class: inhibitors. 4.3% of 150,000 active. AID 894; further: potency means the concentration at half of the fitted maximal effect
Target sequence (P15428 whole entry, looked up): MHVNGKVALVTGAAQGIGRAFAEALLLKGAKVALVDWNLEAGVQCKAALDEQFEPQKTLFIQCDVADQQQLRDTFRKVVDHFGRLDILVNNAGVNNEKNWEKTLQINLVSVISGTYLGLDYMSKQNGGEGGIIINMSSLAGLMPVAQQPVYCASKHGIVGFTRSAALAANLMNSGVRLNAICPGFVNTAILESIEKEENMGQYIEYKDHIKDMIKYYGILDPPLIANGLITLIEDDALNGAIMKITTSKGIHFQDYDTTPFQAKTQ
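20 nM HPGD preincubated 15 min at room temperature with compound in 50 mM Tris-HCl pH 8, 0.01% Tween 20. Started with 1 mM NAD+ and 30 uM prostaglandin E2; NADH fluorescence (360/450 nm) read 5 times over 30-s intervals, last minus first.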
JMJD2E inh – JMJD2E (human) inhibition; JMJD2E catalytic domain, FDH-coupled NADH fluorescence (FDH is formaldehyde dehydrogenase); Potency, µM (doses to about 57.1 µM), without a hit: at the highest dose activity change, negative = inhibition, hits mostly inhibitors; B2RXH2; 1.6% of 230,000 active;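 further: potency means the concentration at half of the fitted maximal effect; 0% = wells with enzyme and -100% = buffer wells without enzyme; nearly all actives have a fitted effect of over 50% in size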
Target sequence (B2RXH2 1-337 limits assumed): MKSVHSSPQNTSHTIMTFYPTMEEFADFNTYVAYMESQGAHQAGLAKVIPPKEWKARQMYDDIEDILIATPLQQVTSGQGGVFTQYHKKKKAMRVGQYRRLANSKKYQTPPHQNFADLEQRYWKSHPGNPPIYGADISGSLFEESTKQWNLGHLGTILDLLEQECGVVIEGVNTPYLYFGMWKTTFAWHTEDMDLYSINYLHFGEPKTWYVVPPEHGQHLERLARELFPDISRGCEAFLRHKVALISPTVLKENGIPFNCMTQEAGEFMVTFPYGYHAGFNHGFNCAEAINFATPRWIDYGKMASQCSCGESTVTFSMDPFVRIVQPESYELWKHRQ
The depositor's hits bear a star; ? = inconclusive; · = no result shown; ! = a repeat was not active; [ ] = another dose, or the depositor's remark. Unless noted, the call rests on the fitted dose curve; in most records, active means well fitted inhibition curve with a large enough effect (not every such curve was filed as active); inconclusive means small, poorly fitted or top-dose-only effect, or another doubt; inactive means no such curve, though single readings can be large or run the other way. Unless noted, on the % scale 0 is the no-effect control and ±100 the full control effect.

SMILES	ALDH1A1 block	PNC assembly inh	HPGD inh	JMJD2E inh
c1ccc(CNCc2ccc3c(c2)OCO3)nc1	?	?	-2.7%	-5.7%
Cc1cccc(NC(=O)CSc2nnc(-c3ccncc3)n2C)c1	-2.8%	13.8	-7.4%	-2.0%
Cc1ccc(C(C(=O)NC2CCCC2)N(Cc2ccc(F)cc2)C(=O)c2csnn2)o1 (centres undefined)	14.1µM*	?	-6.3%	3.2%
O=C(CSc1nc2ccsc2c(=O)n1Cc1ccc(C(=O)O)cc1)NCC1CCCO1 (centres undefined)	-3.4%	79.1	?	-1.2%
O=C(CNc1ccccc1)N/N=C/c1ccc2c(c1)OCO2	-5.1%	-23.5	-15.4%	-11.3%
COc1ccc(C[C@@H]2c3cc(OC)c(OC)cc3CC[N@+]2(C)CCC(=O)OCCCCCOC(=O)CC[N@@+]2(C)CCc3cc(OC)c(OC)cc3[C@H]2Cc2ccc(OC)c(OC)c2)cc1OC	-6.3%[20.9 µM]	·	-3.5%	3.1%[25.5 µM]
S=C(Nc1ccccn1)c1ccccn1	3.55µM*	26.0	8.91µM*	12.6µM*
COc1ccccc1CN(Cc1nc2ccccc2c(=O)[nH]1)C(=O)Nc1ccccc1C	?	-114.9*	-11.2%	2.0%
CC(=O)NC(C)c1nc2ccccc2n1C(C)C (centres undefined)	6.3%	-119.3*	-15.4%	11.5%
C1=C(c2ccccc2)CCN(c2nc3ccccc3n3cnnc23)C1	28.2µM*	5.6	14.1µM*	?
Cc1cc(C(=O)N2CCCCCC2)cs1	-4.5%	-124.4*	0.447µM*	0.4%
Cc1ccccc1-n1nnnc1SC1CCOC1=O (centres undefined)	11.2µM*	-19.1	-11.5%	7.8%
c1cc2c3c(c1)c1c(n3CCNC2)CCCC1	5.0%	·	-17.5%	?
O=C(NC(=S)Nc1ccccc1[N+](=O)[O-])c1ccccc1Cl	·	·	·	-9.7%
CN(NC(=S)Nc1ccc(OC(F)F)cc1)C(=S)Nc1ccc(OC(F)F)cc1	22.1%	-0.7	17.8µM*	-3.8%
CC(N)c1ccc(Cl)cc1Cl (centres undefined)	1.2%	?	·	-2.4%
CCN(CC)S(=O)(=O)c1ccc2[nH]c(=O)cc(C(=O)Nc3ccc(C)c(S(=O)(=O)N(CC)CC)c3)c2c1	?	-8.3	-11.9%	1.1%
CCn1c(=O)c(=O)n(CC)c2cc(S(=O)(=O)Nc3cccc(OC)c3)ccc21	12.6µM*	-13.4	-20.5%	4.2%
O=C(CSc1nnc2ccc(-c3ccc(F)cc3)nn12)N1CCCC1	0.8%	·	·	?
COc1ccc(-c2csc(-c3[nH]cnc3N)n2)cc1	7.08µM*	·	·	8.8%
COc1ccc(CCN2C(=O)C3C4C=CC(C3C2=O)C2C(=O)N(CCc3ccc(OC)c(OC)c3)C(=O)C42)cc1OC (centres undefined)	-11.9%	-15.0	-16.0%	-1.8%
COc1ccc(C(=O)N2CCC3(CC2)CCN(c2ccccc2)CC3)cc1	?	·	-11.6%	·
Cc1cc(Br)ccc1SCC(=O)OCC(=O)N1CCN(C(=O)c2ccco2)CC1	?	-9.4	?	6.4%
CCOC(=O)c1c(C)[nH]c(C(=O)COC(=O)/C=C/c2ccc(OCC#N)c(OC)c2)c1C	?	·	·	-19.1%
Cc1ccccc1NC(=O)CSC(N)=O	0.794µM*	13.3	?	-0.6%
SMILES	ALDH1A1 block	PNC assembly inh	HPGD inh	JMJD2E inh
CCOc1ccc(N2C(=O)CC(Sc3ccccc3C(=O)O)C2=O)c([N+](=O)[O-])c1 (centres undefined)	1µM*	·	·	-12.5%
CCCCC[n+]1ccn(C2=C([O-])c3ccccc3C(=O)/C2=N\S(=O)(=O)c2ccccc2)c1	5.01µM*	94.7	-11.2%	-14.7%
O=C(COc1ccccc1Cl)NC(=S)N1CCc2ccccc21	-5.6%	?	20µM*	-3.7%
C=CCn1c(SCc2ccccc2)nc2scc(-c3ccc(C)o3)c2c1=O	?	82.0	-11.1%	5.2%
Cn1c(-c2ccc3c(c2)OCO3)cnc1N	0.1%	-14.7	-18.1%	19.7%
CC(C)(Oc1ccc(Cl)cc1)C(=O)NCc1ccco1	12.6µM*	?	-21.0%	-1.9%
CC(=O)c1c(C)[nH]c(C(=O)NCCc2ccccc2)c1C	2.2%	-27.6	-13.4%	3.7%
O=C(c1cccc(F)c1)N1CCc2ccccc21	-13.5%	?	-12.9%	6.6%
Cc1ccsc1/C=C1/SC(N2CC(C)OC(C)C2)=NC1=O (centres undefined)	11.2µM*	13.9	31.6µM*	1.5%
Cc1nn(Cc2ccccc2)c(Cl)c1/C=C/C(=O)OCC(=O)N(C)C1CCS(=O)(=O)C1 (centres undefined)	6.3%	·	·	4.8%
CC(C)(C)c1ccc(OCC(=O)N/N=C/C2CC=CCC2)cc1 (centres undefined)	31.6µM*	·	·	70.4%
C/C(=N/S(=O)(=O)c1ccc(Cl)c(Cl)c1)OCC(C)(C)C	5.2%[13.5 µM]	·	-5.9%	·
Cc1ccc(CN(Cc2ccccc2)C(=S)NCC(=O)NCc2cccnc2)o1	?	·	·	-0.9%
CC(=O)N1CCc2cc(C(=O)CN3CCN(c4cccc(Cl)c4)CC3)ccc21	6.31µM*	6.3	-10.6%	-26.5%
COc1ccc(Oc2cccc(Cl)c2CNC(=O)CCCC(=O)O)cc1	5.7%	·	·	-6.9%
NNC(=O)[C@@H](O)[C@H](O)C(=O)NN	1.1%[13.5 µM]	·	0.1%	·
O=S1(=O)C[C@@H](O)[C@@H](Nc2ccc(Cl)cc2)C1	11.2µM*	?	-14.1%	-3.4%
NC(=O)c1cccc(C(N)=O)n1	6.2%	·	·	9.0%
CCOc1ccc2c(c1)C(=O)c1cc(OCC(=O)O)ccc1-2	·	·	·	-7.4%
O=C(NC1CCCCC1)C(c1ccco1)N(CCc1ccccc1)C(=O)C(F)(F)F (centres undefined)	31.6µM*	26.7	-1.9%	-0.6%
CC(Oc1ccc(Cl)cc1Cl)C(=O)NC1CCSC1=O (centres undefined)	12.2%	11.9	14.1µM*	-0.9%
Cc1ccc(S(=O)(=O)NCC23C=CC(O2)C2C(=O)N(c4ccccc4)C(=O)C23)cc1 (centres undefined)	3.55µM*	8.6	?	-5.3%
CCCc1cc(Nc2ccccc2OCC)n2ncnc2n1	10.3%	9.6	7.08µM*	-7.6%
CCN1CCN(C(=O)c2ccc3c(c2)S(=O)(=O)c2ccccc2C3=O)CC1	7.94µM*	·	·	-12.4%
Cc1ccc(S(=O)(=O)N2CCN(CC(=O)N(CC(C)C)c3c(N)n(CC(C)C)c(=O)[nH]c3=O)CC2)c(C)c1	-17.5%	-97.6*	-7.5%	-6.8%
CCc1nc(SCC(=O)N2CCN(C(=O)c3ccco3)CC2)c2c3c(sc2n1)CCCC3	28.2µM*	-21.8	-26.6%	-14.2%
O=c1c2ccccc2sc2nc(C3CCCCC3)n(Cc3ccco3)c(=O)c12	1.41µM*	7.1	15.8µM*	-2.8%

Source: PubChem
